Values joined by “and” are separate entries in the source; they are usually repeats but may differ in a detail not shown here. Equal entries are not always repeated. Inconclusive results are not listed. Entries that show only a call come without a potency. Active and inactive are the calls of the source. Calls follow the shape of the dose curve; as a rule, active = well fitted inhibition curve with a large enough effect; inconclusive = small, poorly fitted or top-dose-only effect; inactive = flat fitted curve, though single readings scatter.
Potency is read from the fitted curve at half-maximal effect.

This assay has as its system CP203. Kind of assay: qHTS profiling for inhibitors of Plasmodium falciparum proliferation (AID 504749). Also: nearly all actives have a fitted effect of over 60% in size. Conditions: P. falciparum in erythrocytes, SYBR Green DNA, 72 h; series mostly up to 28.7 µM. The text has this:
NIH National Institute of Allergy and Infectious Diseases [NIAID] NIH Chemical Genomics Center [NCGC] MLPCN Grant: None Assay Provider: Xinzhuan Su, NIAID NCGC Assay Overview: Plasmodium falciparum is a virulent malarial parasite that kills 1-2 million people worldwide each year. Transmitted by mosquitoes, the sporozoite form of the parasite enters the blood stream to infect hepatocytes, where they become merozoites that infect red blood cells (erythrocytes). Within erythrocytes, merozoites begin a […] cycle of growth and division, after which the parasite is released to infect new red blood cells. Gametocytes, which form within erythrocytes as well, circulate in the bloodstream and are ingested by the mosquito, thereby completing the life cycle. To profile malarial isolates for differential chemical responses and to identify inhibitors of malarial growth, an assay that measures P. falciparum growth and replication within erythrocytes was employed. This assay uses a DNA binding fluorescent dye (SYBR Green) to detect parasite DNA following cell lysis. Because mature erythrocytes lack DNA, only Plasmodium-derived DNA is detected.
NCGC Assay Protocol Summary: The SYBR Green viability assay was adapted from a method described previously (Plouffe et al., 2008). For screening 3 ul culture medium was dispensed into 1536 well black clear bottom plates (Aurora Biotechnologies) using a Multidrop Combi (Thermo Fisher Scientific Inc.), 23 nL compounds in DMSO were added by a pin tool (Kalypsys), and 5 ul of erythrocytes infected with P. falciparum (0.3% parasitemia, 2.5% hematocrit final concentration) were added. The plates were incubated at 37 C in a humidified incubator in 5% CO2 for 72 h, and 2 ul lysis buffer (20 mM Tris HCl, 10 mM EDTA, 0.16% saponin, 1.6% triton X, 10X SYBR Green I supplied as 10,000X […] by Invitrogen) was added to each well. The plates were mixed for 25 sec with gentle shaking and incubated overnight at room temperature in the dark. The following morning, fluorescence intensity at 485(14) nm excitation and 535(25) nm emission wavelengths was measured on an EnVision (Perkin Elmer) plate reader. Plate reads were normalized relative to the control inhibitor (0.29 uM artemisinin) and vehicle (DMSO) wells present on each plate and then corrected by an algorithm using vehicle-only control plates at the beginning and end of the compound plate stack.
With `CN1C(=O)CN=C(c2ccccc2)c2cc([N+](=O)[O-])ccc21`, the Potency result is “inactive”.

`CC(C)(C)OC(=O)c1ncn2c1[C@@H]1CCCN1C(=O)c1c(Br)cccc1-2`: the Potency entry is “inactive”.

For the molecule `c1cc2c(c(N3CCNCC3)c1)OCCO2`, the Potency entry was “inactive”.

Consider `COP(=O)(OC)C(O)C(Cl)(Cl)Cl` (stereo not given), for which the Potency entry was “inactive”.

Turning to `CC[C@]1(O)CC[C@H]2[C@@H]3CCC4=CCCC[C@@H]4[C@H]3CC[C@@]21C`, the Potency entry was “inactive”.

For the molecule `CCCCCCCCC(=O)NCc1ccc(O)c(OC)c1`, the Potency entry is “inactive”.

As for `CN(C)C(=S)SSC(=S)N(C)C`, the Potency was 4.78 µM (active).

Turning to `O=C(NC(=O)c1c(F)cccc1F)Nc1cc(Cl)c(OC(F)(F)C(F)C(F)(F)F)cc1Cl` (stereo not given), the Potency entry was “inactive”.

As for `C[N+]1(CCC(C(N)=O)(c2ccccc2)c2ccccc2)CCCCC1`, the Potency result is “inactive”.

Regarding `CC[n+]1c(-c2ccccc2)c2cc(N)ccc2c2ccc(N)cc21`, the Potency is 213 nM (active) and 675 nM (active).

On to `CCN(Cc1ccc(Cl)nc1)/C(=C/[N+](=O)[O-])NC`, for which the Potency entry was “inactive”.

`COC(=O)C1=CCCN(C)C1`: the Potency entry is “inactive”.

With `NC(=O)CN1CCCC1=O`, the Potency result was “inactive”.

Regarding `CNC(=O)NC(O)C(Cl)(Cl)Cl` (stereo not given), the Potency result was “inactive”.

On to `CCC(=O)O[C@H]1CC[C@H]2[C@@H]3CCC4=CC(=O)CC[C@]4(C)[C@H]3CC[C@]12C`, for which the Potency entry is “inactive”.

With `C=CCOC(Cn1ccnc1)c1ccc(Cl)cc1Cl` (stereo not given), the Potency was 9.53 µM (active).

Take `C[C@]12Cc3nonc3C[C@@H]1CC[C@@H]1[C@@H]2CC[C@@]2(C)[C@H]1CC[C@]2(C)O`: the Potency result was “inactive”.

For the molecule `OC(c1ccccc1)(c1ccccc1)C1CCNCC1`, the Potency result was “inactive”.

Regarding `C[N+](C)(C)CCOC(=O)C(O)(c1ccccc1)c1ccccc1`, the Potency entry is “inactive”.

For `c1ccc2nc(N3CCNCC3)ccc2c1`, the Potency result was “inactive”.

For `Oc1c(Br)cc(Br)cc1Br`, the Potency entry was “inactive”.

For the molecule `Clc1ccc(CO/N=C(\Cn2ccnc2)c2ccc(Cl)cc2Cl)c(Cl)c1`, the Potency is 5.36 µM (active).

Turning to `C[C@]12CC[C@H]3[C@@H](CC=C4C[C@@H](O)CC[C@@]43C)[C@@H]1CC[C@@H]2O`, the Potency entry was “inactive”.

`CCS(=O)(=O)C(C)(C)S(=O)(=O)CC`: the Potency entry was “inactive”.

For the molecule `O=c1n(Cl)c(=O)n(Cl)c(=O)n1Cl`, the Potency entry was “inactive”.

On to `Cc1c(Cl)c(=O)oc2cc(OP(=O)(OCCCl)OCCCl)ccc12`, for which the Potency is 8.49 µM (active).

As for `COP(=S)(OC)Oc1ccc(Sc2ccc(OP(=S)(OC)OC)cc2)cc1`, the Potency result is “inactive”.

On to `CCNc1nc(Cl)nc(NCC)n1`, for which the Potency result is “inactive”.

As to `Cc1ncc2n1-c1ccc(Cl)cc1C(c1ccccc1F)=NC2`, the Potency entry is “inactive”.

Regarding `CNC(=O)Oc1cccc2ccccc12`, the Potency entry was “inactive”.

On to `CCC1(CC)C(=O)NC(=O)NC1=O`, for which the Potency entry was “inactive”.

Turning to `COc1ccc(C(=O)N2CCCC2=O)cc1`, the Potency result was “inactive”.

In the case of `CCN(CC)C(C)C(=O)c1ccccc1` (stereo not given), the Potency result was “inactive”.

Take `CN1C[C@@H](NS(=O)(=O)N(C)C)C[C@@H]2c3cccc4c3c(cn4C)C[C@H]21`: the Potency entry is “inactive”.

As to `COP(=O)(OC)OC=C(Cl)Cl`, the Potency result is “inactive”.

For the molecule `O=C(CCCN1CCC(n2c(=O)[nH]c3ccccc32)CC1)c1ccc(F)cc1`, the Potency is 4.55 µM (active).

In the case of `Cc1ccc(N=CN(C)C=Nc2ccc(C)cc2C)c(C)c1`, the Potency result is “inactive”.

Take `CCN(CC)CCOC(=O)C(C)(c1ccccc1)c1ccccc1`: the Potency was 7.57 µM (active).

Take `NCc1cccnc1`: the Potency result was “inactive”.

With `CC(C)NCC(O)c1ccc(N)c(C#N)c1` (stereo not given), the Potency result was “inactive”.

The values above are taken from PubChem BioAssay (NCATS).
